The values that follow come from PubChem BioAssay (Tox21).

Several values for one entry are separate records, joined by “and”; a condition that tells them apart may be missing. Equal entries are not always repeated. Inconclusive results are not listed. A call without a number means that no potency is given here. A structure can be active in one record and inactive in another. Activity calls are given as the source filed them. Calls follow the shape of the full dose curve.
Potency is read from the fitted curve at half-maximal effect.

A short description of the assay: qHTS assay to identify small molecule agonists of H2AX - cell viability counter screen (AID 1224847). Also: nearly all actives have a fitted effect of over 30% in size. As to activity change, negative = cytotoxicity: top concentration of the series differs between compounds. The following applies: CHO-K1 viability, CellTiter-Glo luminescence, 3 h; series mostly up to 154 µM; activity change, negative = cytotoxicity: at the top concentration. From the text:
National Center for Advancing Translational Sciences [NCATS]
NIH Chemical Genomics Center [NCGC]
U.S. Environmental Protection Agency [EPA]
National Institutes of Environmental Health Sciences [NIEHS]
National Toxicology Program [NTP]
U.S. Food and Drug Administration [FDA]
HTRF phospho-H2AX (Ser139) assay (Cisbio Bioassays, US) enables the quantitative detection of the histone variant H2AX when phosphorylated on serine 139. When double-stranded DNA breaks, either by ionizing radiation or endogenous physiological processes, H2AX becomes phosphorylated at Ser139. This phospho-Ser139 serves as a sensitive biomarker for the detection of such breaks, localizing the site of DNA repair. So, HTRF phospho-H2AX Ser139 is a pertinent assay to study genome stability, the cell cycle, DNA repair, and it serves as a biomarker for cancer, and to understand aging. Wild type CHO-K1 cells were used to identify the inducers of Phospho-H2AX Ser 139 from the Tox21 compound collections. Also cytotoxicity of the Tox21 10K compound library against the CHO-K1 cell line was tested by measuring the cell viability using CellTiter-Glo assay (Promega, Madison, WI).
Tox21 Assay Protocol Summary:
The CHO-K1 cells suspended in culture medium containing 10% FBS were dispensed at 1000 cells/ 3 ul/well in 1536-well white wall/solid bottom plates (Greiner Bio-One North America, NC) using a Multidrop Combi (Thermo Fisher Scientific Inc., Waltham, MA). After the assay plates were incubated at 37C overnight, 23 nl of compounds at 15 concentrations (from 5-48 columns) or positive control (from 1 to 4 columns) were transferred to the assay plates using a Pintool station (Wako, San Diego, CA) into each well resulting in a final DMSO concentration of 0.76%. After 3hr incubation at 37C, 3 uL/well CellTiter-Glo luminescent cell viability reagent (Promega Corporation, Madison, WI) was added using a Flying Reagent Dispenser (FRD) (Aurora Discovery, CA). After incubation at room temperature for 30 min, the luminescence intensity was read using a ViewLux plate reader (PerkinElmer, Waltham, MA).
In general terms: In qHTS, concentration-response curves come from the screen itself.
As to `Cc1c(OCC(F)(F)F)ccnc1CS(=O)c1nc2ccccc2[nH]1` (stereo not given), the Potency result is “inactive”.
On the same count and under the same terms, then `COc1cc([C@@H]2c3cc4c(cc3[C@H](O)[C@H]3COC(=O)[C@H]23)OCO4)cc(OC)c1OC`, with “inactive”; and `O=C(/C=C/c1ccccc1)OCc1ccccc1`, with “inactive”.
Turning to `O=c1oc(=O)c2cc3c(=O)oc(=O)c3cc12`, the Potency result is “inactive”.
On the same count and under the same terms, then `c1cc(N(CC2CO2)CC2CO2)ccc1OCC1CO1` (stereo not given), with “inactive”.
As for `CCOCCOCCO`, the “activity change, negative = cytotoxicity” value is 0.485% (inactive).
Take `CC(C(=O)O)c1cccc(C(=O)c2ccccc2)c1` (stereo not given): the Potency result was “inactive”.
Same read-out and setting: under `COc1ccc(C(=O)CC(=O)c2ccc(C(C)(C)C)cc2)cc1` stands “inactive”; under `OC[C@H]1O[C@@H]2O[C@H]3[C@H](O)[C@@H](O)[C@@H](O[C@H]4[C@H](O)[C@@H](O)[C@@H](O[C@H]5[C@H](O)[C@@H](O)[C@@H](O[C@H]6[C@H](O)[C@@H](O)[C@@H](O[C@H]7[C@H](O)[C@@H](O)[C@@H](O[C@H]8[C@H](O)[C@@H](O)[C@@H](O[C@H]1[C@H](O)[C@H]2O)O[C@@H]8CO)O[C@@H]7CO)O[C@@H]6CO)O[C@@H]5CO)O[C@@H]4CO)O[C@@H]3CO`, “inactive”; under `CC1=CC2C3CC(C=C3C)C2C1` (stereo not given), “inactive”.
`NC=O`: the Potency result is “inactive”.
The same measure, in the same setting: then `O=CCc1ccccc1`, with “inactive”.
The same measure, in the same setting: then `C#C[C@]1(O)CC[C@H]2[C@@H]3CCc4cc(OC)ccc4[C@H]3CC[C@@]21C`, with 45 µM (active); and `CCCCC(CC)COC(=O)c1ccc(N(C)C)cc1` (stereo not given), with “inactive”.
`C[C@]12CC[C@H]3[C@@H](CCC4=CC(=O)CC[C@@]43C)[C@@H]1CC[C@@H]2C(=O)CO`: the “activity change, negative = cytotoxicity” value is -5.35% [at 70.9 µM] (inactive).
Still for that read-out and setting: then `COC(=O)Nc1nc2ccc(S(=O)c3ccccc3)cc2[nH]1` (stereo not given), with 20.7% [at 70.9 µM] (inactive).
For the compound `O=S(=O)(O)c1ccc(O)cc1`, the Potency entry was “inactive”.
Still for that read-out and setting: then `CC(=O)CC/C=C(\C)CCC=C(C)C`, with “inactive”; and `COc1ccc(OC)c(C(O)CNC(=O)CN)c1` (stereo not given), with “inactive”.
As for `CCC(C)c1ccccc1O` (stereo not given), the Potency entry was “inactive”.
The same measure, in the same setting: under `COc1ccccc1/C=C/C=O` stands “inactive”; under `CN(C)CCC=C1c2ccccc2CCc2ccccc21`, 113 µM (active) and inactive.
On the same count and under the same terms, under `CC(CCC(=O)O)(c1ccc(O)cc1)c1ccc(O)cc1` stands “inactive”; under `Cc1cc2nc3c(=O)[nH]c(=O)nc-3n(C[C@H](O)[C@H](O)[C@H](O)CO)c2cc1C`, “inactive”.
Regarding `CCCCC/C=C/C=C/C=O`, the Potency result is “inactive”.
With `Nc1ccc(Nc2ccccc2)cc1`, the Potency is 89.8 µM (active) and 50.5 µM (active).
Same read-out and setting: under `CN(C)C(=N)N=C(N)N` stands “inactive”; under `Cc1[nH]c(=O)c(C#N)cc1-c1ccncc1`, “inactive”.
The same measure, in the same setting: under `CCCc1c(OCCCCc2nn[nH]n2)ccc(C(C)=O)c1O` stands “inactive”; under `CC(=O)c1ccccn1`, “inactive”; under `O=C(Nc1ccc([N+](=O)[O-])cc1Cl)c1cc(Cl)ccc1O`, 2.84 µM (active).
Same read-out and setting: under `CCOC(=O)C(C#N)=C(c1ccccc1)c1ccccc1` stands “inactive”; under `C=C(C)C1CC=C(C)CC1` (stereo not given), “inactive”; under `O=C1c2cccc(O)c2C(=O)c2c(O)cccc21`, “inactive”.
Regarding `Cc1cccc([N+](=O)[O-])c1C`, the Potency result is “inactive”.
Same read-out and setting: under `CCC(C)(O)CCCC(C)C` (stereo not given) stands “inactive”; under `C=CC(C)(CCC=C(C)C)OC(C)=O` (stereo not given), “inactive”.
For `CCCCOCCOCCOCCO`, the Potency result is “inactive”.
`O=C=Nc1ccc(Cc2ccc(N=C=O)cc2)cc1`: the Potency entry is “inactive”.
Still for that read-out and setting: under `CCCCCCCCCC(=O)OC` stands “inactive”.
